Source: PubChem BioAssay AID618 (Sanford-Burnham Center for Chemical Genomics, 2007)
Hit rate of the full screen: of about 87,000 compounds, about 540 (0.62%) were called active. How the calls were made is not given here. The entries come from a sample that favours actives as a whole. Entries that show only a call come without a potency. Potency and affinity values are given separately.

test: MT1-MMP gene expression reporter suppression – cell-based, luciferase reporter, luminescence (AID 618); conditions: MT1-MMP promoter luciferase reporter cells;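 further: actives suppress MT1-MMP promoter-driven transcription so potencies describe inhibitors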

For `CCCCOC(=O)C(C)Nc1n[nH]c(=S)[nH]c1=O` (centres undefined), which outcome is on record?
The outcome was “inactive”.

With `COc1cccc(NC2=NCC(=O)N2Cc2cccs2)c1` as the compound, how does the outcome read?
The outcome was “inactive”.

With `O=C(CCCC(=O)N(CC(=O)NC1CCCC1)Cc1ccccc1)Nc1ccccn1` as the compound, how does the outcome read?
The outcome was “inactive”.

For `COc1cc2c(cc1OC)C1Cc3ccc(OC)c(OC)c3CN1CC2` (centres undefined), which outcome is on record?
Its outcome is “inactive”.

Which outcome does the source give for `O=C(CSc1ccccc1)Nc1cccnc1` here?
Its outcome is “inactive”.

With `CCCC1=NCCn2cccc21` as the compound, how does the outcome read?
Its outcome is “inactive”.

Which outcome does the source give for `CC(C)Oc1ccccc1C1CC(=O)Nc2cc3c(cc21)OCO3` (centres undefined) here?
Its outcome is “active”.

Which outcome does the source give for `COc1ccc(CC(C(=O)Nc2cc(C)ccc2C)/C(N)=N/O)cc1` (centres undefined) here?
The outcome was “inactive”.

For `CCOc1cccc(-c2nc3cc(C)ccc3o2)c1`, which outcome is on record?
The outcome was “inactive”.

For `CC(=O)c1cccc(NC(=O)N2CCCC2C(=O)NCc2ccc(F)cc2)c1` (centres undefined), which outcome is on record?
The outcome was “inactive”.

For `COc1cc(/C=N/NC(=O)CCc2c(C)n[nH]c2C)ccc1O`, which outcome is on record?
Its outcome is “inactive”.

For `O=C(COc1ccc2ccccc2c1)NC1CC1`, which outcome is on record?
The outcome was “inactive”.

Which outcome does the source give for `CCN=c1scc(C)n1/N=C/c1ccsc1` here?
The outcome was “inactive”.

With `O=C(COc1c(F)c(F)c(C(F)(F)F)c(F)c1F)Nc1ccc(N2CCOCC2)c(Cl)c1` as the compound, how does the outcome read?
The outcome was “inactive”.

Which outcome does the source give for `c1ccc2c(c1)CCN(c1nc3cc4c(cc3s1)OCCO4)C2` here?
Its outcome is “active”.

For `Nc1ccc(-c2cnc(-c3ccc(N)cc3)nc2)cc1`, which outcome is on record?
Its outcome is “inactive”.

For `CCN(CC)c1ccc2cc(-c3nc4ccccc4n3C)c(=O)oc2c1`, which outcome is on record?
Its outcome is “inactive”.

For `CC(C)CCOC(=O)C1C(c2ccccc2)C(C(=O)O)C1c1ccccc1` (centres undefined), which outcome is on record?
Its outcome is “inactive”.

For `Cc1c(C(=O)OC(C)CCN(C)C)oc2ccccc12` (centres undefined), which outcome is on record?
The outcome was “inactive”.

For `CCCOc1ccc(-c2nnc(-c3ccco3)o2)cc1`, which outcome is on record?
Its outcome is “inactive”.

Which outcome does the source give for `c1ccc(-c2noc(-c3ccccc3-c3ccccc3)n2)cc1` here?
The outcome was “inactive”.

With `OC(COc1ccccc1)CSc1ncn[nH]1` (centres undefined) as the compound, how does the outcome read?
The outcome was “inactive”.

For `CCOC(=O)C1CCN(Cc2ccc(F)cc2F)CC1`, which outcome is on record?
The outcome was “inactive”.

With `COC(=O)[C@@H]1C[C@@H]2CC[C@@H](O)C[C@@H]2N1Cc1ccc(-c2ccccc2)cc1` as the compound, how does the outcome read?
The outcome was “inactive”.

Which outcome does the source give for `CCOC(=O)c1[nH]c(C)c(CN(Cc2ccco2)C(=O)C(F)(F)F)c1C` here?
Its outcome is “inactive”.

Which outcome does the source give for `O=C(O)c1cccc(-c2nnn(Cc3ccccc3Cl)n2)c1` here?
Its outcome is “inactive”.

For `COc1cccc(-c2noc(-c3cccnc3)n2)c1`, which outcome is on record?
The outcome was “inactive”.

Which outcome does the source give for `CCOc1ccc(C(=O)Nc2cccc(C)n2)cc1` here?
The outcome was “active”.

For `CCc1ccc(NC(=O)C(=O)NCCN2CCN(C(=O)c3ccco3)CC2)cc1`, which outcome is on record?
Its outcome is “inactive”.

For `COc1ccc(C(=O)Nc2ccccn2)cc1`, which outcome is on record?
Its outcome is “inactive”.

For `CCCCC(CC)CNC(=O)C1CCCN(S(=O)(=O)c2cnc[nH]2)C1` (centres undefined), which outcome is on record?
The outcome was “inactive”.

With `Cc1cc(C(=O)NCCCN2CCOCC2)n(-c2ccccc2)n1` as the compound, how does the outcome read?
Its outcome is “inactive”.

With `CSc1ccccc1NC(=O)c1ccccc1N(C)S(C)(=O)=O` as the compound, how does the outcome read?
The outcome was “inactive”.

With `O=C(OCc1csc(-c2ccccc2)n1)c1cccs1` as the compound, how does the outcome read?
The outcome was “inactive”.

For `Cc1ccc(C(=O)NNC(=O)Cc2ccccc2)cc1`, which outcome is on record?
The outcome was “inactive”.

Which outcome does the source give for `Cc1ccc(CN(c2ccc(C(=O)NCc3ccccn3)cc2)S(C)(=O)=O)cc1` here?
The outcome was “inactive”.

Which outcome does the source give for `CC1(CCc2ccccc2)NC(=O)N(Cc2nnc(-c3ccccc3Br)o2)C1=O` (centres undefined) here?
The outcome was “inactive”.

With `Cc1nnc(SCCn2c(N3CCN(C)CC3)nc3c2c(=O)n(C)c(=O)n3C)s1` as the compound, how does the outcome read?
Its outcome is “inactive”.

Which outcome does the source give for `Cn1c(=N)n(CC(=O)O)c2ccccc21` here?
The outcome was “inactive”.

With `COC(=O)c1[nH]c2c(c1C)C(=O)CC(c1cccs1)C2` (centres undefined) as the compound, how does the outcome read?
The outcome was “inactive”.

With `Nc1c(C(=O)Nc2ccccc2)sc2nc3c(c(-c4ccco4)c12)CCC3` as the compound, how does the outcome read?
Its outcome is “inactive”.

With `c1coc(-c2nnc(NC3=NCCC3)o2)c1` as the compound, how does the outcome read?
The outcome was “inactive”.

With `COc1ccccc1NC(=O)CN1C(=O)NC(C)(C)C1=O` as the compound, how does the outcome read?
Its outcome is “inactive”.

Which outcome does the source give for `COCCCNC(=O)c1ccc2c(c1)OCO2` here?
Its outcome is “inactive”.

Which outcome does the source give for `CC1(C)CC(=O)C2=C(C1)N(CCN1CCOCC1)C1=C(C(=O)CC(C)(C)C1)C2c1cccc(F)c1` here?
Its outcome is “inactive”.

For `O=C(Oc1ccc(-c2ccccc2)cc1)N1CCOCC1`, which outcome is on record?
The outcome was “inactive”.

With `O=C(Nc1nc2c(s1)CCCC2)c1ccc(Br)o1` as the compound, how does the outcome read?
Its outcome is “inactive”.

With `N#Cc1nc(-c2ccco2)oc1N1CCN(c2cccc(Cl)c2)CC1` as the compound, how does the outcome read?
Its outcome is “inactive”.

With `COc1ccc(CCn2c(C)cc3c(c2=O)C(c2ccc4c(c2)OCO4)C(C#N)=C(N)O3)cc1OC` (centres undefined) as the compound, how does the outcome read?
Its outcome is “inactive”.

For `Cn1c(-c2ccccc2)cnc1SCC(N)=O`, which outcome is on record?
Its outcome is “inactive”.

Which outcome does the source give for `CSc1cc(-c2ccccc2)n(Cc2ccc(Cl)cc2Cl)c(=O)c1C#N` here?
The outcome was “inactive”.

With `Cc1nn(Cc2nc(-c3cccs3)no2)c(C)c1Br` as the compound, how does the outcome read?
The outcome was “inactive”.

Which outcome does the source give for `Cc1cc(C(=O)CN2C(=O)C3CC=CCC3C2=O)c(C)n1-c1ccccc1` (centres undefined) here?
The outcome was “inactive”.

With `COC(=O)c1ccccc1NC(=O)c1cc(-c2cccs2)on1` as the compound, how does the outcome read?
The outcome was “inactive”.

For `O=C(Cn1nc(-c2ccc(Cl)cc2)c2ccccc2c1=O)NCC1CCCO1` (centres undefined), which outcome is on record?
Its outcome is “inactive”.

For `CCC(CO)Nc1ncnc2c1cnn2-c1ccc(OC)cc1` (centres undefined), which outcome is on record?
Its outcome is “inactive”.

Which outcome does the source give for `COc1ccccc1N1CCN(C(=O)CSc2nc(-c3ccco3)cc(C(F)(F)F)n2)CC1` here?
Its outcome is “inactive”.

For `COc1ccc(-c2noc(-c3ccc4c(c3)OCO4)n2)cc1`, which outcome is on record?
The outcome was “inactive”.

Which outcome does the source give for `Cc1ccc(-c2nnc(-c3ccccc3)o2)cc1` here?
Its outcome is “inactive”.

With `O=S(=O)(c1ccc2c(c1)nc(COc1ccc(Cl)cc1)n2CC1CCCO1)N1CCOCC1` (centres undefined) as the compound, how does the outcome read?
Its outcome is “active”.

Which outcome does the source give for `COc1cc(C2C(C#N)=C(N)Oc3cc(N(C)C)ccc32)cc2c1OCO2` (centres undefined) here?
The outcome was “active”.

With `CCSc1n[nH]c2nc3c(c(=O)n12)C1(CCCC1)Cc1ccccc1-3` as the compound, how does the outcome read?
Its outcome is “inactive”.

For `Cc1ccc(-n2nc3c(c2NC(=O)c2ccc(OC(C)C)cc2)CS(=O)C3)cc1` (centres undefined), which outcome is on record?
The outcome was “inactive”.

With `O=C(C1CCCN(Cc2ccccc2)C1)N1CCCCC1` (centres undefined) as the compound, how does the outcome read?
The outcome was “inactive”.

With `CCOc1ccccc1Nc1nc(N)nc(CN(C)C2CCCCC2)n1` as the compound, how does the outcome read?
Its outcome is “inactive”.

With `Nc1ccc2nc(-c3ccccc3)[nH]c2c1` as the compound, how does the outcome read?
The outcome was “inactive”.

With `CS(=O)(=O)N1CCC(C(=O)N2CCc3ccccc3C2)CC1` as the compound, how does the outcome read?
The outcome was “inactive”.

With `Cc1ccc2oc(-c3ccc(NC(=O)CC(C)C)cc3)nc2c1` as the compound, how does the outcome read?
The outcome was “inactive”.

With `CN1CCN(CCCN2c3ccccc3Sc3ccc(C(F)(F)F)cc32)CC1` as the compound, how does the outcome read?
The outcome was “inactive”.

For `S=C(Nc1ccccn1)c1ccccn1`, which outcome is on record?
Its outcome is “inactive”.

Which outcome does the source give for `Cc1ccc(C(=O)Nc2sc3c(c2C#N)CCCCC3)cc1C` here?
Its outcome is “inactive”.

For `Cc1ccc(-c2noc(-c3cccs3)n2)cc1`, which outcome is on record?
The outcome was “inactive”.

For `O=C(O)CN1C(=O)Nc2ccc(Br)cc2C1c1ccccc1` (centres undefined), which outcome is on record?
The outcome was “inactive”.

Which outcome does the source give for `Cc1cc(C)cc(C(=O)N2CC(=O)Nc3ccccc32)c1` here?
The outcome was “active”.
